From PubChem BioAssay (NCATS)
Inconclusive results are not listed. Entries that show only a call come without a potency. Active and inactive are the calls of the source. The call rests on the fitted dose curve; in most records, active means well fitted inhibition curve with a large enough effect; inconclusive means small, poorly fitted or top-dose-only effect; inactive means no such curve, though single readings can be large or run the other way.

These molecules were tested on Zika virus NS2B-NS3 protease (unlinked complex) (assay: Primary screen GU Rhodamine qHTS for Zika virus inhibitors: Unlinked NS2B-NS3 protease assay (AID 1347159; further: nearly all actives have a fitted effect of over 60% in size)). Conditions: Recombinant ZIKV NS2B-NS3 protease, Rhodamine110 substrate fluorescence; series mostly up to 107 µM.
Method in brief: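 Percent inhibition derives from the 15-min fluorescence change (ex 480, em 540 nm), normalized to no-enzyme and no-inhibitor wells. Reactions contained 25 nM NS2B-NS3 complex and 1.5 microM substrate in 10 mM Tris-HCl pH 8.0.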

Row | Compound | Potency
1 | NC1(c2ccc(-c3nc4ccn5c(=O)[nH]nc5c4cc3-c3ccccc3)cc2)CCC1 | inactive
2 | CCCCc1oc2ccc(NS(C)(=O)=O)cc2c1C(=O)c1ccc(OCCCN(CCCC)CCCC)cc1 | inactive
3 | CC1(C)[C@H](C(=O)O)N2C(=O)C[C@H]2S1(=O)=O | inactive
4 | COc1cc2ncnc(Nc3cccc(Cl)c3)c2cc1OC | inactive
5 | Cc1nnc(C(=O)NC(C)(C)c2nc(C(=O)NCc3ccc(F)cc3)c(O)c(=O)n2C)o1 | inactive
6 | CC[C@H](C)C(=O)O[C@H]1C[C@@H](C)C=C2C=C[C@H](C)[C@H](CC[C@@H]3C[C@@H](O)CC(=O)O3)[C@H]21 | inactive
7 | Cc1onc(-c2ccccc2Cl)c1C(=O)N[C@@H]1C(=O)N2[C@@H]1SC(C)(C)[C@@H]2C(=O)O | inactive
8 | CN(C)CCc1c[nH]c2ccc(C[C@H]3COC(=O)N3)cc12 | inactive
